# This is part of a sample that, as a whole, favours compounds with a hit. Of some 83,000 tested, about 20% had one in any assay.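 Step 1: grow cells in 96-well plates. Step 2: add test compound at a single concentration. Step 3: incubate 48 h. Step 4: record percent growth.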 A number with no mark means an inactive call. Activity calls are given as the source filed them. Rule for the calls: active = growth percent below 10; inactive = the rest.
# Columns and labels:
# Test in all cases: NCI-60 one-dose screen, 48 h (100 = growth as untreated, 0 = no growth, -100 = all killed)
# Conditions in all cases: 10 µM unless noted
# DU-145 prostate = tested on: DU-145 prostate
# K-562 leukemia = tested on: K-562 leukemia
# MALME-3M melanoma = tested on: MALME-3M melanoma
# MDA-MB-231 breast = tested on: MDA-MB-231 breast
# SF-268 CNS = tested on: SF-268 CNS
# SF-295 CNS = tested on: SF-295 CNS
# SF-539 CNS = tested on: SF-539 CNS
# M14 melanoma = tested on: M14 melanoma
Structure (SMILES),growth (DU-145 prostate),growth (K-562 leukemia),growth (MALME-3M melanoma),growth (MDA-MB-231 breast),growth (SF-268 CNS),growth (SF-295 CNS),growth (SF-539 CNS),growth (M14 melanoma)
c1cc[n+](Cc2c3ccccc3cc3c2ccc2ccccc23)cc1,57.2%,16.4%,-23.5% (active),72.1%,7.4% (active),4.38% (active),13.6%,62.3%
CSc1nc2ncnc(SC)c2[nH]1,110%,100%,110%,107%,102%,102%,103%,97.9%
CC(C)c1ccc(/C=N/Nc2nc3ccccc3s2)cc1,101%,85.5%,62.9%,81.6%,99.2%,98.5%,103%,94.5%
Cc1ccc2oc(=O)cc(-c3cc(-c4cc5ccccc5oc4=O)nc(N)c3C#N)c2c1,61.6%,81%,51.3%,55.5%,48.1%,63.4%,59.8%,85.7%
ClCc1ccc(-c2ccc(Cn3cnc4c(Cl)nc(Cl)nc43)cc2)cc1,-93.4% (active),9.48% (active),-20% (active),-37.7% (active),-13.5% (active),-74.2% (active),-86.9% (active),48.3%
CCc1cc2c(c3ccc(C(=O)CBr)cc13)CCCC2,107%,86.4%,95.9%,99.8%,92.2%,105%,98.3%,107%
COc1ccc(-c2nc(N)ncc2Oc2ccccc2OC)c(O)c1,34.9%,12.2%,48%,51.9%,46.3%,-0.599% (active),8.99% (active),12.5%
O=C(Cc1ccccc1)Nc1nnc(NC2CCN(c3nnc(NC(=O)Cc4ccccc4)s3)CC2)s1,91.7%,87.9%,82.8%,77.5%,91.1%,56.8%,93.5%,85.2%
CCCCCCCC(=O)SCC/C=C/[C@@H]1CC(=O)NCc2cccc(n2)C2=N[C@@](C)(CS2)C(=O)N[C@@H](C(C)C)C(=O)N1,28.9%,16%,2.46% (active),21.9%,53.6%,-1.52% (active),48.6%,35.6%
COC(=O)[C@]12CC[C@@H](C)[C@H](C)[C@@H]1C1=CC[C@@H]3[C@@]4(C)C[C@@H](OC(=O)/C=C/c5ccccc5)[C@H](O)[C@@](C)(CO)[C@@H]4[C@H](O)C[C@@]3(C)[C@]1(C)CC2,9.11% (active),1.96% (active),3.65% (active),-72.7% (active),17.4%,-16.4% (active),-49.1% (active),16%
O=c1nc2c(-c3nc4ccccc4s3)n[nH]n2c2sc3c(c12)CCCC3,104%,92.3%,104%,93.7%,97.6%,89.8%,105%,98.8%
COc1cc2c(cc1OCCCCCN1CCN(c3ncnc4ccccc34)CC1)N=CC1CCCN1C2=O (stereo not drawn),-20.8% (active),5.44% (active),-59% (active),-26.6% (active),-0.231% (active),-39.7% (active),-77.3% (active),-66.9% (active)
NC1=Nc2ccccc2N(O)N1,113%,96.7%,97%,102%,98.1%,102%,96.3%,103%
NS(=O)(=O)c1ccc(CCN2C(=O)/C(=C\c3ccc(Cl)cc3)C=C2c2ccc3ccccc3c2)cc1,108%,96.4%,98.8%,90.5%,103%,99.1%,101%,95%
Nc1c2c(c(O)c3c1=C(CO)C=N3)=NCCS2=O (stereo not drawn),-95.1% (active),-7.83% (active),-97.8% (active),1.89% (active),-38.2% (active),-95.8% (active),-88.8% (active),-85.2% (active)
COc1cc2c3c(c1)nc(C)n3CCC2,109%,98.8%,110%,107%,107%,95.8%,97.9%,100%

Structure (SMILES),growth (DU-145 prostate),growth (K-562 leukemia),growth (MALME-3M melanoma),growth (MDA-MB-231 breast),growth (SF-268 CNS),growth (SF-295 CNS),growth (SF-539 CNS),growth (M14 melanoma)
Cc1cccc(NC(=O)[C@@H]2c3ccccc3C(=O)N(c3ccc(Cl)cc3)[C@H]2c2ccc(Cl)cc2)n1,79.8%,47.7%,61.1%,32.1%,62.8%,24.1%,71%,45.8%
Nc1c(C(=O)c2ccccc2)sc2nc(-c3cccs3)ccc12,20.6%,14.1%,72.5%,37.9%,45.7%,5.01% (active),1.09% (active),30.2%
Clc1nc(Cl)c2ncn(C/C=C\Cn3cnc4c(Cl)nc(Cl)nc43)c2n1,-98.4% (active),-24.8% (active),-72.7% (active),-68.5% (active),-2.21% (active),-32.9% (active),-52.9% (active),-32.9% (active)
COc1ccc(C2CC(=O)c3c(O)c(OC)c(OC)c(OC)c3O2)c(O)c1 (stereo not drawn),22.2%,13.9%,64.7%,24.9%,44.4%,7.86% (active),-7.78% (active),12.6%
CC(C)[C@@H]1CC[C@]2(CO2)[C@@H]2C(=O)OCC(C(=O)O)=C[C@H]21,7.04% (active),7.2% (active),-3.58% (active),9.95% (active),1.21% (active),22.2%,6.83% (active),-48.5% (active)
CC1(C=O)NC(=O)NC1=O (stereo not drawn),111%,103%,118%,103%,101%,103%,103%,103%
COc1ccc(OC)c(NC2=C(SCCc3ccccc3)C(=O)c3ccccc3C2=O)c1,92.2%,91.2%,90.8%,62.8%,84.6%,92.2%,85.7%,83.3%
COc1ccc2c(CCC(c3ccccc3)c3ccccc3)c3[n+](cc2c1OC)CCc1cc2c(cc1-3)OCO2,18.5%,6.12% (active),-7.17% (active),-28.7% (active),19.8%,-15.8% (active),13.6%,2.51% (active)
CCN(CC)C(=O)C[N+](C)(C)CCOC(c1ccccc1)c1ccccc1,103%,109%,98.5%,117%,103%,99.5%,102%,100%
COc1cc2c(cc1OCCCCN1CCN(CC(=O)Nc3ccc(Cl)cc3C(=O)c3ccccc3Cl)CC1)N=CC1CCCN1C2=O (stereo not drawn),-95.9% (active),-53% (active),-76.8% (active),-85% (active),-75.5% (active),-94.6% (active),-86.7% (active),-67.6% (active)
CCCCN1CCCC[C@@H]1C(=O)N[C@H](C(=O)N(C)[C@H](CCc1nc(C(=O)N[C@@H](Cc2ccccc2)C[C@H](C)C(=O)OC)cs1)C(C)C)C(C)C,92.9%,22.9%,45.1%,71.5%,84.3%,49.4%,82.8%,49.9%
CCCCCCC1(/C=N/NC(N)=O)NC(=O)NC1=O (stereo not drawn),107%,102%,103%,110%,99.3%,98.1%,96.3%,97.3%
C=C1C(=O)O[C@H]2[C@H]1CC/C(CNC(=O)c1cc3cc(OC)ccc3[nH]1)=C\CC[C@@]1(C)O[C@@H]21,-92% (active),-3.44% (active),-61.6% (active),-55.5% (active),-39.3% (active),37.6%,-60.6% (active),-42.4% (active)
CCCCCCCC(=O)SCC/C=C/[C@@H]1CC(=O)NCc2nc(co2)C2=N[C@@](C)(CS2)C(=O)N[C@@H](C(C)C)C(=O)O1,7.24% (active),6.6% (active),5.59% (active),-1.69% (active),1.9% (active),-62.5% (active),9.22% (active),-3.25% (active)
COc1ccc2c(c1OC)C(=O)O[C@@H]2[C@H]1c2c(c(C#CC#Cc3ccc(F)c(F)c3)c3c(c2OC)OCO3)CCN1C,103%,87.1%,91%,90.9%,95.9%,95.6%,94.9%,90.6%

# Reference: PubChem BioAssay (NCI)
